Growth data for 14 compounds are collected here from PubChem BioAssay (NCI).

Compounds without any hit were thinned out: in the full panel of roughly 83,000, 20% have a hit.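 Percent growth is the endpoint: 0 to 100 indicates growth inhibition (40 means 60% inhibition), 0 means no net growth, and negative values indicate cell death.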 Values without a mark were called inactive. Active and inactive are the calls of the source. How the source made its calls: active means growth percent below 10; inactive means the rest.

For this assay, the system named is HL-60(TB) leukemia. Nature of the assay: NCI-60 one-dose screen, 48 h (100 = growth as untreated, 0 = no growth, -100 = all killed). As to conditions: 10 µM unless noted.
Take `Cc1ccc2c(NCCCN(C)C)c3c(C)nn(C)c3nc2c1`: the growth was 32.4%. Regarding `O=C(c1ccccc1)c1c(/C=C/c2ccccc2)nc2ccccc2c1/C=C/c1ccc(Br)cc1`, the growth is 112%.

As to `COc1c(Cl)cc(Cl)cc1Cl`, the growth was 98.7%. The value for `Clc1ccccc1Nc1nnc(-c2ccncc2)s1` was 79.1%; that for `COc1cc(/C=C/c2cc(/C=C/c3ccc(O)c(OC)c3)n(C(N)=O)n2)ccc1O` was -25.1% (active). In the case of `CCN(CC)CCCCNc1c2ccccc2[n+](C)c2c1[nH]c1ccccc12` it was 22.7%. The value for `CCOC(=O)Nc1ccc2c(c1)C(=O)N(CCOC)c1ccccc1O2` was -17.1% (active). Consider `CC(C)(C)CC(C)(C)Nc1c(-c2ccc3c(c2)OCO3)nc2cnccn12`, for which the growth was 77.8%. The value for `O=C(Nc1cccc(-n2cc(-c3ccncc3)c(-c3ccc(Cl)c(O)c3)n2)c1)c1ccc(N2CCOCC2)c(C(F)(F)F)c1` was 51.6%. `COc1ccc(-c2cc(-c3cccnc3)nc3sc4c(N)c(C(C)=O)c(-c5ccccc5)nc4c23)cc1OC`: the growth is 78%. The value for `CC1=CCC(OC(=O)C(C)(O)CCC(O)(C(=O)OC2(C)C=CC(O)(C(C)C)CC2)C(C)C)(C(C)C)CC1` (centres undefined) was 110%; that for `C1=C(c2ccccc2)c2ccccc2C1` was 95.1%. In the case of `CN(C)c1ccc(/C=C2\C=C(c3nc4ccccc4s3)OC2=O)cc1` it was 94.8%; in that of `Cc1ccc(S(=O)(=O)Nc2ccc(-c3cc(-c4cccc(F)c4)c(C#N)c(=O)[nH]3)cc2)cc1`, 87%.
